The text below walks through data of PubChem BioAssay (EPA / NIEHS).

Values joined by “and” are separate entries in the source; they are usually repeats but may differ in a detail not shown here. Equal values may be shown once. Active and inactive are the calls of the source. How the source made its calls: active means hit-call score of the fitted dose curve at least 0.9, where 1 is the maximum; inactive means score below 0.9.

Experiment [1] deals with Bile acid receptor (Homo sapiens) (UniProt Q96RI1). The experiment is described as follows: ATG_IR1_CIS: Attagene CIS-FACTORIAL HepG2 Assay for human Nuclear Receptor Subfamily 1 Group H Member 4 (NR1H4), IR1 submotif (AID 2282946). Particulars: IR1 reporter transcription, actives raise or lower the signal. The gist of the method: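 Readout: reporter transcript levels by RT-PCR with fluorescent capillary electrophoresis, from HepG2 cells transiently transfected with multiplexed cis-regulated reporters and dosed 24 h. Gain- or loss-of-signal fitted versus DMSO negative control.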

Experiment [2] can be described thus: ATG_GRE_CIS: Attagene CIS-FACTORIAL HepG2 Assay for human Glucocorticoid Response Elements (GRE) (AID 2282947). Conditions: HepG2 GRE cis-reporter, Attagene multiplex mRNA; actives raise or lower the signal. The gist of the method:
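HepG2, transient cis-reporter transfection, 24 h. Reporter mRNA: RT-PCR then CE, fluorescence. Fit both directions vs DMSO.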

Experiment [3] in a line: ATG_ISRE_CIS: Attagene CIS-FACTORIAL HepG2 Assay for human Interferon Regulatory Factor 1 (IRF1) binding to an Interferon-Stimulated Response Element (ISRE) (AID 2282948). Conditions: HepG2 ISRE cis-reporter (Attagene), mRNA transcription readout; actives raise or lower the signal. The gist of the method:
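Multiplexed mRNA reporter readout in human liver HepG2 cells: cis-element-driven reporters transfected, compound added for 24 h, transcripts amplified, fluorescently labelled and sized by capillary electrophoresis; curve fitting bidirectional against DMSO.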

Experiment [4] is described as follows: ATG_M_32_CIS: Attagene CIS-FACTORIAL HepG2 Assay for M32 Transcription Factor (Internal Marker) (AID 2282949).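 Further: background control marker of the multiplexed CIS panel rather than a real target.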 Conditions: HepG2 Attagene cis-factorial M32 reporter, mRNA; actives raise or lower the signal. The method in brief: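 Using DMSO as baseline, bidirectional curve fits were applied to reporter mRNA signals. These came from transiently transfected HepG2 cells exposed for 24 h, with RNA analysed by RT-PCR, FAM primer extension, HpaI digestion and CE.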

Experiment [5] is described as follows: ATG_M_06_CIS: Attagene CIS-FACTORIAL HepG2 Assay for M06 Transcription Factor (Internal Marker) (AID 2282950). Conditions: HepG2 Attagene CIS-FACTORIAL M06 internal marker reporter; actives raise or lower the signal. The method in brief:
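Steps: transfect HepG2 with multiplexed cis-element reporter constructs; dose chemical 24 h; extract RNA with DNase treatment; reverse-transcribe, PCR-amplify, 6-FAM label, HpaI digest; separate fragments by capillary electrophoresis. Activity fitted both directions versus DMSO.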

Experiment [6] concerns the target Hepatocyte nuclear factor 6 (Homo sapiens) (UniProt Q9UBC0). Kind of experiment: ATG_HNF6_CIS: Attagene CIS-FACTORIAL HepG2 Assay for human Hepatocyte Nuclear Factor 6 (HNF6) (AID 2282952). Conditions: HepG2 Attagene cis-factorial HNF6 reporter transcription; actives raise or lower the signal. The method in brief:
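Activity values derive from bidirectional fitting against DMSO of reporter mRNA levels, measured by capillary electrophoresis of labelled RT-PCR products from HepG2 cells exposed 24 h.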

Experiment [7] has as its target Heat shock factor protein 1 (Homo sapiens) (UniProt Q00613). Kind of experiment: ATG_HSE_CIS: Attagene CIS-FACTORIAL HepG2 Assay for human Heat Shock Transcription Factor 1 (HSE) (AID 2282953). Conditions: HepG2 HSE cis-reporter, Attagene RNA transcription; actives raise or lower the signal. The gist of the method: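 Cells were transfected with cis-element-driven reporter constructs, dosed for 24 h, then total RNA was reverse-transcribed and reporter cDNA amplified, FAM-labelled and digested with HpaI. Fragments were resolved by capillary electrophoresis; gain or loss was fitted against DMSO.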

Experiment [8] can be described thus: ATG_MRE_CIS: Attagene CIS-FACTORIAL HepG2 Assay for human Metal Responsive Element (MRE) (AID 2282954). Particulars: HepG2 MRE cis-reporter transcription, Attagene multiplex; actives raise or lower the signal. The gist of the method:
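Readout: capillary electrophoresis of 6-FAM-labelled, HpaI-digested RT-PCR reporter products. System: HepG2 cells carrying transient multiplexed cis reporters, dosed 24 h. Analysis: bidirectional fit, DMSO baseline.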

Experiment [9] addresses Paired box protein Pax-6 (Homo sapiens) (UniProt P26367). The experiment is described as follows: ATG_Pax6_CIS: Attagene CIS-FACTORIAL HepG2 Assay for human Paired Box 6 (PAX6) (AID 2282956). Conditions: HepG2 CIS-FACTORIAL PAX6 reporter transcription, RNA readout; actives raise or lower the signal. The method in brief:
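Fluorescent RT-PCR products separated by capillary electrophoresis report PAX6-linked promoter mRNA in HepG2 cells 24 h post-dose. Curves fitted bidirectionally, DMSO as negative control.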

Experiment [10] can be described thus: ATG_PXRE_CIS: Attagene CIS-FACTORIAL HepG2 Assay for human Pregnane X Receptor Element (PXRE) (AID 2282957). Particulars: HepG2 Attagene CIS-FACTORIAL PXRE reporter, mRNA; actives raise or lower the signal. The method in brief:
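Fluorescent capillary electrophoresis of amplified reporter cDNA gave the signal, collected 24 h after dosing HepG2 cells that held transfected cis-element reporter constructs.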

A short description of experiment [11]: ATG_PPRE_CIS: Attagene CIS-FACTORIAL HepG2 Assay for human Peroxisome Proliferator-activated Response Element (PPRE) (AID 2282958). Particulars: HepG2 PPRE cis-element reporter, Attagene transcription factor profiling; actives raise or lower the signal. The gist of the method:
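Measured endpoint: PPRE-controlled reporter mRNA, detected by RT-PCR and capillary electrophoresis fluorescence, from transiently transfected HepG2 cells 24 h after dosing. Curves fitted in both directions using DMSO baseline.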

Experiment [12] can be described thus: ATG_RORE_CIS: Attagene CIS-FACTORIAL HepG2 Assay for human RAR-related Orphan Receptor Element (RORE) (AID 2282959). Particulars: HepG2 Attagene cis-factorial RORE reporter, mRNA; actives raise or lower the signal. The method in brief: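 Transiently transfected HepG2 reporter cells were treated 24 h. Reporter transcripts were detected by RT-PCR and capillary electrophoresis, with bidirectional fitting against DMSO.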

Experiment [13] can be described thus: ATG_Sox_CIS: Attagene CIS-FACTORIAL HepG2 Assay for human SRY-box transcription factor (SOX) (AID 2282960). Conditions: HepG2 Attagene cis-factorial SOX reporter, mRNA; actives raise or lower the signal. The gist of the method: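 Gain- or loss-of-signal endpoint, fitted bidirectionally with DMSO as negative control. Based on reporter mRNA from transfected HepG2 cells harvested 24 h post-treatment and quantified via RT-PCR and capillary electrophoresis.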

Experiment [14] concerns the target Transcription factor Sp1 (Homo sapiens) (UniProt P08047). Kind of experiment: ATG_Sp1_CIS: Attagene CIS-FACTORIAL HepG2 Assay for human Specificity Protein 1 (Sp1) (AID 2282961). Particulars: HepG2 Sp1 cis-reporter transcription, actives raise or lower the signal. The method in brief: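 Endpoint reflects endogenous Sp1 transcriptional activity, not an exogenous fusion protein: HepG2 cells with transfected cis-regulated reporters, 24 h dosing, RT-PCR/capillary electrophoresis mRNA read-out, DMSO-normalised bidirectional fit.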

Experiment [15] can be described thus: ATG_SREBP_CIS: Attagene CIS-FACTORIAL HepG2 Assay for human Sterol Regulatory Element Binding (SREBP) (AID 2282962). Conditions: HepG2 Attagene cis-factorial SREBP reporter, mRNA; actives raise or lower the signal. The gist of the method:
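Endogenous factor activity is measured in HepG2 through multiplexed reporter units under cis-element control. Following a 24 h incubation, reporter transcripts are reverse-transcribed, PCR-amplified and sized by capillary electrophoresis; activity is fitted in both directions relative to DMSO.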

Experiment [16] addresses Signal transducer and activator of transcription 3 (Homo sapiens) (UniProt P40763). The experiment is described as follows: ATG_STAT3_CIS: Attagene CIS-FACTORIAL HepG2 Assay for human Signal Transducer and Activator of Transcription 3 (STAT3) (AID 2282963). Particulars: HepG2, Attagene cis-factorial STAT3 reporter transcription; actives raise or lower the signal. The method in brief:
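Uses human liver HepG2 transiently carrying cis-regulated reporter transcription units. Following 24 h dosing, reporter mRNA induction was detected by RT-PCR and capillary electrophoresis, analysed bidirectionally versus DMSO.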

A short description of experiment [17]: ATG_TA_CIS: Attagene CIS-FACTORIAL HepG2 Assay for human TA Basal Promoter (AID 2282964). Conditions: HepG2 Attagene CIS-factorial TA basal promoter reporter; actives raise or lower the signal. The gist of the method: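 Steps: transfect HepG2 with MRTUs; dose 24 h; isolate RNA, DNase-treat, reverse-transcribe; PCR and FAM-label reporter cDNA; digest with HpaI 2h at 37 C; run capillary electrophoresis. Activity fitted both directions against DMSO.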

Experiment [18] is described as follows: ATG_TCF_b_cat_CIS: Attagene CIS-FACTORIAL HepG2 Assay for human T-Cell-Factor with beta-catenin (TCF/b-cat) (AID 2282965). Particulars: HepG2 TCF/beta-catenin cis-reporter transcription, actives raise or lower the signal. The method in brief: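 HepG2 cells transiently transfected with multiple cis-promoter-regulated reporter transcription units, so endogenous transcription factor activity is measured. Reporter mRNA read 24 hours after dosing by RT-PCR, fluorescent labelling and capillary electrophoresis; bidirectional fitting against DMSO.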

Experiment [19] has as its target Hypoxia-inducible factor 1-alpha (Homo sapiens) (UniProt Q16665). Kind of experiment: ATG_HIF1a_CIS: Attagene CIS-FACTORIAL HepG2 Assay for human Hypoxia Inducible Factor 1 (HIF1A) (AID 2282951). Particulars: HepG2 Attagene cis-factorial HIF1a reporter transcription; actives raise or lower the signal. The method in brief:
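Dosed 24 h, transfected HepG2 cells yielded total RNA whose reporter transcripts were RT-PCR-amplified and sized by capillary electrophoresis using fluorescent labelling; DMSO defined baseline, with gain and loss of signal both fitted.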

The nature of experiment [20]: ATG_PBREM_CIS: Attagene CIS-FACTORIAL HepG2 Assay for human Phenobarbital-responsive Enhancer Module (PBREM) (AID 2282955). Conditions: HepG2 PBREM cis-reporter, Attagene multiplexed transcription; actives raise or lower the signal. The gist of the method: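 Transfected liver-derived HepG2 cells exposed 24 h; PBREM reporter transcript quantified via RT-PCR and capillary electrophoresis, with activity in either direction referenced to DMSO.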

Chain of Hepatocyte nuclear factor 6 (Homo sapiens) (Q9UBC0 whole entry, looked up): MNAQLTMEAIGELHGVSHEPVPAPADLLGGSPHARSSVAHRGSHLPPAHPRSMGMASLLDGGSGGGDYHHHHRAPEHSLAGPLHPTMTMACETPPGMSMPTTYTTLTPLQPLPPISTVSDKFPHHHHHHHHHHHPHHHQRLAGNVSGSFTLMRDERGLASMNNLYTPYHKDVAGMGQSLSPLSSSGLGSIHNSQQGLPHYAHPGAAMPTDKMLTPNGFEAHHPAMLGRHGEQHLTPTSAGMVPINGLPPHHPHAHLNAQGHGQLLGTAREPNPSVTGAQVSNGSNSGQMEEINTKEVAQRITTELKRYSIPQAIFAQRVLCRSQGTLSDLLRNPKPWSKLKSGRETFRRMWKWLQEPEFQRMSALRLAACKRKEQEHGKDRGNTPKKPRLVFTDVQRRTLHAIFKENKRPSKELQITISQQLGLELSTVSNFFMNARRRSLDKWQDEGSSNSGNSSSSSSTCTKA
Chain of Heat shock factor protein 1 (Homo sapiens) (Q00613 whole entry, looked up, the tested form may be a part): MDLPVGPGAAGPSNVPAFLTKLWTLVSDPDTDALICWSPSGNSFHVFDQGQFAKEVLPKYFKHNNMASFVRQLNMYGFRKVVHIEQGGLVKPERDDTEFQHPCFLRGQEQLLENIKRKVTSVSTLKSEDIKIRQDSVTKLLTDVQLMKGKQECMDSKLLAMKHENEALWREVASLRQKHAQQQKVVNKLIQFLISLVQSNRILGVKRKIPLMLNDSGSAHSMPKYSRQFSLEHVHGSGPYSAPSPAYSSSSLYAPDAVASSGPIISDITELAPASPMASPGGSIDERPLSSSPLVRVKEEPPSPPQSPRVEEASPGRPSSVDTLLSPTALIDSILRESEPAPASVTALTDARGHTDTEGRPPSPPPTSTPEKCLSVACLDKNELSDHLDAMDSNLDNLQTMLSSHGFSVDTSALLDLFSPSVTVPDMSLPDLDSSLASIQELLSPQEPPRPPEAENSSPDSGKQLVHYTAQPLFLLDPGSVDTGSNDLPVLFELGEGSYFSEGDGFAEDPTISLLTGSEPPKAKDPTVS
Chain of Bile acid receptor (Homo sapiens) (Q96RI1 whole entry, looked up): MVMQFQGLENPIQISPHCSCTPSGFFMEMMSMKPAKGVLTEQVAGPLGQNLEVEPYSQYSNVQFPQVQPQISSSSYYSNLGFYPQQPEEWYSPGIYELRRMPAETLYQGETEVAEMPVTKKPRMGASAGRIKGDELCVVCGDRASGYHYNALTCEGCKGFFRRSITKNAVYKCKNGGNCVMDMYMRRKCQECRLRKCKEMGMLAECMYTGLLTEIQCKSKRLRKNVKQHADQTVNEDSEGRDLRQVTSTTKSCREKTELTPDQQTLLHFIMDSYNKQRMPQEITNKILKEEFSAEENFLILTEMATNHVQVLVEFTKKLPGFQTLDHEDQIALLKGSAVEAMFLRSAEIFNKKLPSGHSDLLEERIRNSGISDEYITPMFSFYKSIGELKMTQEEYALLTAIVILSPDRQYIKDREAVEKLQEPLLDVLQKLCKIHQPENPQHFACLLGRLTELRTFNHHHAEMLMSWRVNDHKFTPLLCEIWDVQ
Chain of Transcription factor Sp1 (Homo sapiens) (P08047 whole entry, looked up, the tested form may be a part): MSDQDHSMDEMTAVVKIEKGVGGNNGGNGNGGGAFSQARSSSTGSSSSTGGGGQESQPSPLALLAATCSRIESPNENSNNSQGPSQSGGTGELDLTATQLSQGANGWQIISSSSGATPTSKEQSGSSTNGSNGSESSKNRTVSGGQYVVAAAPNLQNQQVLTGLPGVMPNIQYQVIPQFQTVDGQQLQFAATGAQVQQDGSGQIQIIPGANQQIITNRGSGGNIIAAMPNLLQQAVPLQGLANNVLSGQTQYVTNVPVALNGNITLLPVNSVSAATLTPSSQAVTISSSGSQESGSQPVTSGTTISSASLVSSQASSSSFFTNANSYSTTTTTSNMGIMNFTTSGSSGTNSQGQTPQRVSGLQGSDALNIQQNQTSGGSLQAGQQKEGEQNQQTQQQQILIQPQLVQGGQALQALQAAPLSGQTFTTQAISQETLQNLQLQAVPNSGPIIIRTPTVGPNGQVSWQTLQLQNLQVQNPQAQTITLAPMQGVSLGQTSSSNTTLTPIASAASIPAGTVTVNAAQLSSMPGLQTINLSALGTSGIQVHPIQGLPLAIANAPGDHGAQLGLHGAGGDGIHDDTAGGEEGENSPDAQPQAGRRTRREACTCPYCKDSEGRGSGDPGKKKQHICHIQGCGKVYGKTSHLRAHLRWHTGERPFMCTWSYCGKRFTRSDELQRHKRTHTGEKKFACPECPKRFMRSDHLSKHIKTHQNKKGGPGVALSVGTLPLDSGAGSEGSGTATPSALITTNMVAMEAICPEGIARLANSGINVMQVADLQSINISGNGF
Chain of Signal transducer and activator of transcription 3 (Homo sapiens) (P40763 whole entry, looked up): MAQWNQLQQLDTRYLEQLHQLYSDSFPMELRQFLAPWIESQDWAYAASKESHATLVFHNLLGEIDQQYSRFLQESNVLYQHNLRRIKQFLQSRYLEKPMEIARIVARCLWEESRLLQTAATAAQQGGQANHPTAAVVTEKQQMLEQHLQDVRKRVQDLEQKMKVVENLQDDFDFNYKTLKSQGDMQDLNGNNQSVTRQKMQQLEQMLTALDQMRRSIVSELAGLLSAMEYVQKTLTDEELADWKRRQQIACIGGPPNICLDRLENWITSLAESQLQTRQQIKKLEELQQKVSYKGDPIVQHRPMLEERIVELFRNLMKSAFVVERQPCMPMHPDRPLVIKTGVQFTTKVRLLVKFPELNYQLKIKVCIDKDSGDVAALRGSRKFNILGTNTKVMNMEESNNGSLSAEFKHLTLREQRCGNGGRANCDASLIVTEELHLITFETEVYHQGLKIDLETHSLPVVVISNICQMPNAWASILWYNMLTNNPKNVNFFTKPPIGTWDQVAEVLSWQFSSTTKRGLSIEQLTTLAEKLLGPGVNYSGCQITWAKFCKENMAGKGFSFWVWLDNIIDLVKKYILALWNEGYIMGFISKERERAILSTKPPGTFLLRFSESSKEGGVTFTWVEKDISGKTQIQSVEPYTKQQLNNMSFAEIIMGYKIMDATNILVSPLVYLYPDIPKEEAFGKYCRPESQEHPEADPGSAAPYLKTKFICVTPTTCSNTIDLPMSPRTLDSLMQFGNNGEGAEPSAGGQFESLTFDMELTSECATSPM
Chain of Paired box protein Pax-6 (Homo sapiens) (P26367 whole entry, looked up): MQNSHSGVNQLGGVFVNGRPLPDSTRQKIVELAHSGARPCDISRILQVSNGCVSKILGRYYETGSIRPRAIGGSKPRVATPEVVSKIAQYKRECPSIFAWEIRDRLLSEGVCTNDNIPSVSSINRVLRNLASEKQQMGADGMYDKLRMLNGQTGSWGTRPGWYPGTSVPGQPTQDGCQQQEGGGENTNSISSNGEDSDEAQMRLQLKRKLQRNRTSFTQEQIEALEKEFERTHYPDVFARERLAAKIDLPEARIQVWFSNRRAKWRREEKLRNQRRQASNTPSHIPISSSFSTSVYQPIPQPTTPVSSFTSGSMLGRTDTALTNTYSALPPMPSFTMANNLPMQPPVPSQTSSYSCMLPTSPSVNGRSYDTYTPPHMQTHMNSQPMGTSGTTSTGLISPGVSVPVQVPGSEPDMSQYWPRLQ
Chain of Hypoxia-inducible factor 1-alpha (Homo sapiens) (Q16665 whole entry, looked up): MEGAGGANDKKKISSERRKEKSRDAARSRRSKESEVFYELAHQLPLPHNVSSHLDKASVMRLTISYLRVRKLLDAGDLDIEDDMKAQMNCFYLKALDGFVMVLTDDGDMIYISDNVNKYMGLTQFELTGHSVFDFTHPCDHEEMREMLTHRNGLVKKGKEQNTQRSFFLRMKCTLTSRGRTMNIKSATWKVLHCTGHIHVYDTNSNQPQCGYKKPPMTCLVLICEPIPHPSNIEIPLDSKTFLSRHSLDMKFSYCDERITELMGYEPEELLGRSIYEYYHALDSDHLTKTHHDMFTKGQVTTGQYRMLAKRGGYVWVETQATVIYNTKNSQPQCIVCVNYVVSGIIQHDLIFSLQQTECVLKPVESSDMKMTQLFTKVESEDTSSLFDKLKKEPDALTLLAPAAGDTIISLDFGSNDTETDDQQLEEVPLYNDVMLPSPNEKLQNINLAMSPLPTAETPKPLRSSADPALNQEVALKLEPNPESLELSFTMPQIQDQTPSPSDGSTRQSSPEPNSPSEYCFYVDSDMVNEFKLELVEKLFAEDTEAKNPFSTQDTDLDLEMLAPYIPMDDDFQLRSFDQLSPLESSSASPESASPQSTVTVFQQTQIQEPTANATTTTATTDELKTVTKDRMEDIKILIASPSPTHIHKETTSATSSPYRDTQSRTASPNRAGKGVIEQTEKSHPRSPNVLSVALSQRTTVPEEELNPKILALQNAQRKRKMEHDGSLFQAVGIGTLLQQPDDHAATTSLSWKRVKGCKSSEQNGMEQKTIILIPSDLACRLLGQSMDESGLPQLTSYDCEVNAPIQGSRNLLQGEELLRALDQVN

As usually defined, the AC50 is the midpoint of the concentration-response curve, whichever way the signal moves. Take `OC12N=C(c3ccccc3)SC1Cc1cc(Cl)ccc12` (stereo not given): the outcome in experiment [1], in [2], in experiment [3], in [4], in [5] and in experiment [6] was inactive. In addition, the call in [7], in experiment [8], in [9], in [12], in [13] and in [14] was inactive. For the same molecule, the molecule was classed as inactive in experiment [15], in experiment [16] and in experiment [17]. The half-maximal activity concentration (AC50) is 4.27 µM (active) in experiment [10] and 50.7 nM (active) in experiment [11].

Consider `C[C@]12CC[C@@H]3c4ccc(O)cc4CC[C@H]3[C@@H]1CCC2=O`, for which the result in experiment [1], in experiment [3], in experiment [4], in experiment [5], in [6] and in experiment [7] was inactive. Moreover, the call in experiment [8], in experiment [9], in [13], in [14], in experiment [15] and in experiment [16] was inactive. Further, in experiment [18], the molecule was called inactive.

For `CCCCCCCCOc1ccc(C(=O)c2ccccc2)c(O)c1`, the result in [1], in experiment [3], in experiment [4], in experiment [5], in experiment [19] and in [6] was inactive. Moreover, the molecule was classed as inactive in experiment [7], in [8], in experiment [20], in experiment [9], in [10] and in experiment [11]. Besides, the outcome in [12], in experiment [13], in experiment [14], in experiment [15], in experiment [16] and in experiment [17] was inactive. Also, the outcome in [18] was inactive.

Take `CO[C@H]1/C=C/O[C@@]2(C)Oc3c(C)c(O)c4c(O)c(c(/C=N/N5CCN(C)CC5)c(O)c4c3C2=O)NC(=O)/C(C)=C\C=C\[C@H](C)[C@H](O)[C@@H](C)[C@@H](O)[C@@H](C)[C@H](OC(C)=O)[C@@H]1C`: the molecule was called inactive in experiment [3], in experiment [4], in experiment [5], in [6], in [7] and in experiment [8]. The outcome in [20], in experiment [9], in experiment [11], in [12], in experiment [13] and in experiment [14] was inactive. Also, the result in [15], in experiment [16] and in experiment [18] was inactive. The AC50 in experiment [10] was 461 nM (active) and 369 nM (active).
